Measured values from PubChem BioAssay AID651707 (NMMLSC, 2012).
Out of some 2,300 compounds screened, about 170 (7.4%) were called active.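 Rule for the calls: active = over 5% cells positive for green fluorescent reporter, or over 2% positive for both it and APC stain; inactive = the rest, inconclusive results apart.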 The list is a sample of the results.

Experiment: intrinsic compound fluorescence in ER-HoxA9 progenitors, confirmation, artefact control for AML myeloid differentiation project, cell-based, flow cytometry, GFP/APC, Cherry Pick01 (AID 651707);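 for double positive: share of cells both GFP positive and bound by Mac1 APC antibody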;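 for fluorescence response: range taken on the double positive population between DMSO and positive control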
Details: no estrogen, GFP autofluorescence flow cytometry, stronger effect = higher value; double positive: measured here: double positive GFP/APC population; fluorescence response: vehicle wells 0%, positive control 100%

Fluorescence response, inactive:
Cc1ccc(C)c(S(=O)(=O)N2CCN(c3ncnc4sccc34)CC2)c1 0%
COC(=O)CN(c1cccc(C(C)=O)c1)S(C)(=O)=O 0%
O=C(NC(=O)c1ccccc1)Nc1ccccc1O 1.3%
O=C(Cn1cc(-c2nnnn2-c2ccc(Cl)cc2)c(=O)c2ccccc21)c1ccccc1 0%
O=S(=O)(NCc1cccnc1)c1ccc(Cl)nc1 0.4%
CC1=C(C(N)=O)C(c2ccc3c(c2)OCO3)n2nc(-c3cccc(C)c3)nc2N1 (stereo not drawn) 0%
O=C(CN1C(=O)NC(Cc2c[nH]c3ccccc23)C1=O)Nc1ccccc1C(F)(F)F (stereo not drawn) 0%
Cc1cc(NC(=O)CSc2nc(C(C)C)nc3sc4c(c23)CCC(C)C4)no1 (stereo not drawn) 1.4%
COc1ccc(C(C(=O)NCc2ccccc2)n2c(=O)c(-c3ccccc3)nc3ccccc32)cc1 (stereo not drawn) 0.7%
COc1ccccc1CNC(=O)c1cc(-c2cc(Cl)ccc2C)n[nH]1 0%
O=C(Nc1cccc(-c2nc3ncccc3o2)c1)c1ccco1 0.2%
CCc1c(C)sc(NC(=O)c2cccs2)c1C(N)=O 0%
COc1ccc(C(=O)N(Cc2ccccc2)c2ccc(C)cc2)cc1S(=O)(=O)N1CCOCC1 1.5%
O=C(CN(c1ccccc1)S(=O)(=O)c1ccc(Cl)cc1)Nc1ccccc1C(=O)N1CCCC1 0%
CC1CCCC(NC(=O)CN2CCN(Cc3ccc(Cl)cc3)C2=O)C1C (stereo not drawn) 0%
Cc1cccc(C)c1NC(=O)CCS(=O)(=O)c1cccc2nsnc12 0%
Nc1ccc2nc3c(=O)[nH]c(=S)[nH]c3nc2c1 0%
COc1ccc2nc(N3CCN(C(=O)c4ccc([N+](=O)[O-])o4)CC3)sc2c1 0%
CC(C)(C)OC(=O)CNC(=O)c1[nH]cnc1C(=O)N[C@@H](Cc1ccccc1)C(=O)OCc1ccccc1 0%
Fc1cccc(Cl)c1CSc1ccc(-c2ccco2)nn1 0.5%
CN(C(=O)c1cccc([N+](=O)[O-])c1)c1ccccc1C(=O)NCc1ccccc1 0.4%
Cc1ccc2c(c1)c1ncn(Cc3ccc(F)cc3)c(=O)c1n2C 0%
CC(=O)N1c2ccc(S(=O)(=O)N3CCCC(C(=O)Nc4cccc(F)c4)C3)cc2CC1C (stereo not drawn) 0%
CCN(CC)c1ccc(/C=N/NC(=O)CNC(=O)c2cccs2)cc1 0%
COc1cc(N=Cc2c(O)[nH]c3ccccc23)cc(OC)c1OC 0%
Cc1nn(-c2cc(Cl)ccc2N)c(=O)c2ccccc12 0%
CC(=O)Nc1ccc(S(=O)(=O)Nc2ccc(N3CCOCC3)c(F)c2)cc1 0.8%
CC(C)CNC(=O)COC(=O)/C=C/c1ccccc1[N+](=O)[O-] 0%
COc1ccc(-c2ccc(OC(=O)NC3CCS(=O)(=O)C3)cc2)cc1 (stereo not drawn) 0.7%
Cc1cc(C)c(S(=O)(=O)NCC2CCC(C(=O)NCc3ccc4c(c3)OCO4)CC2)c(C)c1 (stereo not drawn) 0.2%
COc1ccc(-c2nnc(SCC(=O)c3cccs3)o2)c(OC)c1 3.4%
CCCCSc1nc2c(c(=O)n1CC)SC(C)C2 (stereo not drawn) 0%
O[C@H]1C[C@H](c2ccc(Cl)cc2)N(Cc2cccs2)C[C@@H]1n1cc(C2CC2)nn1 0.5%
Cn1c(CNC(=O)c2ccccc2F)nnc1SCc1ccc(F)cc1 0%
COc1ccccc1N1CCN(C(=O)c2cc(-c3ccc(Br)cc3)on2)CC1 0.3%
C=CCNc1nnc(SCC(=O)N2CCCCC2)c2ccccc12 0.3%
O=C(Nc1ccccc1N1CCN(c2ccccc2)CC1)c1cccc(F)c1 0%
O=S(=O)(c1ccc(Br)cc1)c1nc(-c2ccccc2)oc1NCc1cccnc1 1.5%
COc1cccc(NC(=O)[C@H](Cc2c[nH]c3ccccc23)NC(=O)[C@@H]2Cc3ccccc3CN2)c1 0.6%
CCOC(=O)C1=C(CN2CCc3ccccc32)NC(=O)NC1c1cccc([N+](=O)[O-])c1 (stereo not drawn) 0%
CCOc1ccc(NC(=O)CSc2nc3c(c(=O)n2-c2ccccc2OC)SCC3)cc1 0.5%
CCOC(=O)C(C(=O)OCC)C(C#N)c1ccccc1 (stereo not drawn) 0%
Cc1ccc(-c2nc(C#N)c(NCCCn3ccnc3)o2)cc1 0.3%
Cc1cc(C)c(-c2csc(NC(=O)CCCc3nc4ccccc4c(=O)[nH]3)n2)c(C)c1 2.2%
COc1ccc(S(=O)(=O)N2CCC(C(=O)N3CCc4ccccc4C3)CC2)cc1OC 0%
CN1CCC(CN)(N2CCN(c3ccccc3)CC2)CC1 0.6%
CCC1CCCCN1CCCNC(=O)Cn1nc(-c2ccccc2)ccc1=O (stereo not drawn) 0%
Cc1ccc(C(=O)NC2CCCC(C)C2C)cc1S(=O)(=O)N1CCCCC1 (stereo not drawn) 0%
CCOC(=O)c1c(-c2cccc(C)c2)csc1NC(=O)c1c(-c2ccccc2)noc1C 0%
Cc1cc(C)n(C(=O)c2ccc(C)c(S(=O)(=O)N3CCOCC3)c2)n1 2.3%
N#CC1=C(N)Oc2c(sc3ccccc23)C1c1ccco1 (stereo not drawn) 0%
COc1ccccc1NC(=O)c1cc(Cl)nnc1Cl 0.6%
CC(C)OC(=O)CN1C(=O)C(=O)c2ccccc21 0.5%
CCN(CC)CC(=O)c1c[nH]c2ccc(OC)cc12 0.3%

Fluorescence response, active:
CCN(CC)C(=O)CSC(Nc1cccc(F)c1)=C(C#N)C#N 7.7%
COc1cc(/C=C(\C#N)c2nc3ccccc3[nH]2)ccc1O 36.7%
CC(=O)Nc1ccc(S(=O)(=O)Nc2ccc(N3CCCCC3)cc2)cc1 10.5%
COc1cc(/C=C2/SC(=S)N(Cc3ccccc3)C2=O)cc(OC)c1O 97.2%
Cc1ccc(Nc2cc(C)nc3c(C)ccc([N+](=O)[O-])c23)cc1 6.7%

Double positive, 0.2%:
Fc1cccc(Cl)c1CSc1ccc(-c2ccco2)nn1
CC(=O)Nc1ccc(S(=O)(=O)Nc2ccc(N3CCOCC3)c(F)c2)cc1

Double positive, 10.5%:
CC(=O)Nc1ccc(S(=O)(=O)Nc2ccc(N3CCCCC3)cc2)cc1

Double positive, 0.4%:
COc1ccc(-c2ccc(OC(=O)NC3CCS(=O)(=O)C3)cc2)cc1 (stereo not drawn)
